Measurements taken from PubChem BioAssay (NCI).
The panel holds about 83,000 compounds, 20% with a hit somewhere; the sample as a whole holds those more often.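 Negative percent growth values reflect cell death: -40 means 40% of the cells present at the start died, and -100 means all died.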 A number with no mark means an inactive call. The source made the active and inactive calls. Rule for the calls: active = growth percent below 10; inactive = the rest.

Legend:
Assay in all cases: NCI-60 one-dose screen, 48 h (100 = growth as untreated, 0 = no growth, -100 = all killed)
EKVX NSCLC = conditions: 10 µM unless noted
SN12C renal = conditions: 10 µM unless noted
UO-31 renal = conditions: 10 µM unless noted
TK-10 renal = conditions: 10 µM unless noted
ACHN renal = conditions: 10 µM unless noted
A498 renal = conditions: 10 µM unless noted
CCRF-CEM leukemia = conditions: 10 µM unless noted
MOLT-4 leukemia = conditions: 10 µM unless noted
SR leukemia = conditions: 10 µM unless noted
RPMI-8226 leukemia = conditions: 10 µM unless noted
OVCAR-8 ovarian = conditions: 10 µM unless noted
OVCAR-5 ovarian = conditions: 10 µM unless noted
OVCAR-4 ovarian = conditions: 10 µM unless noted
SK-OV-3 ovarian = conditions: 10 µM unless noted
IGROV1 ovarian = conditions: 10 µM unless noted
OVCAR-3 ovarian = conditions: 10 µM unless noted
HS 578T breast = conditions: 10 µM
NCI/ADR-RES ovarian = conditions: 10 µM unless noted
CAKI-1 renal = conditions: 10 µM unless noted

| Compound | growth (EKVX NSCLC) | growth (SN12C renal) | growth (UO-31 renal) | growth (TK-10 renal) | growth (ACHN renal) | growth (A498 renal) | growth (CCRF-CEM leukemia) | growth (MOLT-4 leukemia) | growth (SR leukemia) | growth (RPMI-8226 leukemia) | growth (OVCAR-8 ovarian) | growth (OVCAR-5 ovarian) | growth (OVCAR-4 ovarian) | growth (SK-OV-3 ovarian) | growth (IGROV1 ovarian) | growth (OVCAR-3 ovarian) | growth (HS 578T breast) | growth (NCI/ADR-RES ovarian) | growth (CAKI-1 renal) [%] |
| --- | --- | --- | --- | --- | --- | --- | --- | --- | --- | --- | --- | --- | --- | --- | --- | --- | --- | --- | --- |
| COc1ccc(/C(=C\c2cc(OC)c(OC)c(OC)c2)C(=O)N2CCN(c3ccccc3)CC2)cc1O | 94.7% | 93.8% | 69.7% | 103% | 98.3% | 94% | 85.5% | 91.3% | 87.7% | 73.5% | 96.8% | 101% | 98.1% | 111% | 102% | 111% | 87.8% | 93.9% |  |
| CCCCc1n(Cc2ccc3ccccc3n2)cc[n+]1Cc1ccc2ccccc2n1 | 50.9% | 4.6% (active) | 83.5% | 27.6% | 96.1% | 7.39% (active) | 23.3% |  | 6.57% (active) | -20.3% (active) | 15% | 25.2% | 14% | 24.4% | 17.8% | 9.83% (active) | 41.5% | 97.9% |  |
| O=c1[nH]c2cc(Cl)c(Cl)cc2o1 | 68.3% | 95.5% | 99.6% | 113% | 104% | 92.7% | 118% | 106% | 126% | 111% | 104% | 113% | 106% | 107% | 138% | 102% | 100% | 116% |  |
| CCCc1n(Cc2ccc3ccccc3c2)c2ccccc2[n+]1Cc1ccc2ccccc2c1 | -4.84% (active) | -48.4% (active) | -15.4% (active) | -79.7% (active) | 3.74% (active) | -17.2% (active) | -32.3% (active) | -58.9% (active) | -46.7% (active) | -60.9% (active) | -71.3% (active) | -27.1% (active) | -16% (active) | -21.5% (active) | -64.8% (active) | -76.8% (active) | -8.47% (active) | 79.4% |  |
| CCOc1c(C#N)c2c(N)ncnc2n1C1OC(CO)C(O)C1O (stereo unspecified) | 58.4% | 39.2% | 6.4% (active) | 88.4% | 33.9% | -13% (active) | -8.09% (active) |  |  |  | 89.6% | 83.6% | 56.1% | 52.9% | -57.7% (active) | -41.4% (active) | 50.9% | 62.4% |  |
| Cc1ccccc1CNc1ncnc2[nH]ncc12 | 71.6% | 112% | 37% | 83.8% | 87.2% | 93.9% | 146% | -58.2% (active) | 60.9% | 88.5% | 59.7% | 89.6% | 78% | 100% | -19.4% (active) | 117% | 165% | 106% |  |
| O=C(O)Cn1ccc2ccccc21 | 102% | 113% | 76.4% | 153% | 99.9% | 110% | 98.4% |  |  |  | 92.6% | 100% | 97.8% | 134% | -6.06% (active) | 104% | 108% | 103% |  |
| CNC(=O)c1cc(Oc2ccc(NC(=O)c3nc(S(C)(=O)=O)sc3-c3ccc(F)cc3)cc2)ccn1 | 77.8% | 97.5% | 87.5% | 77% | 90.8% | 99.6% | 85.9% | 83.1% | 88% | 15.9% | 102% | 107% | 91.7% | 118% | 100% | 50% | 101% | 94.7% |  |
| COc1ccc(/C=C(/C(=O)N2CCN(c3ccccc3)CC2)c2cc(OC)c(OC)c(OC)c2)cc1N | 41.1% | 40.1% | 52.1% | 63.5% | 35.1% | -2.34% (active) | 8.84% (active) | 10.1% | 12.5% | 7.73% (active) | 19.7% | 53.2% | 52.3% | 36.9% | 36.3% | -43.8% (active) | 36.6% | 7.6% (active) |  |
| COc1ccc2[nH]cc(C(c3ccc(Cl)cc3)N3CCCC3)c2c1 (stereo unspecified) |  | 109% | 59% | 87.6% | 93.1% | 87% | 70.2% | 75.1% | 59.9% | 85.9% | 94.8% | 101% | 104% | 109% | 83.2% | 99.5% | 86.3% | 97.9% | 89.4 |
| CC(=O)OC1Oc2cc(C)c(C)cc2-c2oc(=O)c(-c3ccc(F)cc3)cc21 (stereo unspecified) | 81.7% |  | 62.2% | 120% | 89.5% | 47.9% | 36% |  |  |  | 81.9% | 86.2% | 73.2% | 79.1% | 54.4% |  | 60.5% | 28.5% |  |
| COc1cc(C(=O)/C=C/c2cn(-c3ccccc3)nc2-c2cccc(Nc3ccnc4cc(Cl)ccc34)c2)cc(OC)c1OC |  | 90.9% | 86.4% | 133% | 108% | 99.6% | 21% | 63.3% | 3.48% (active) | 47.2% | 78.5% | 112% | 127% | 115% | 93.2% | 132% | 102% |  | 103 |
| COc1cc(C2C=C(C)N=C3SC=NN32)cc(OC)c1OC (stereo unspecified) |  | 100% | 99.5% | 109% | 102% | 90.9% | 90.7% | 97.2% | 102% | 98.9% | 92% | 91.6% | 103% | 111% | 118% | 116% | 106% | 104% | 99 |
| COc1ccc(C(=O)/C=C/c2cn(-c3ccccc3)nc2-c2cccc(Nc3ccnc4cc(Cl)ccc34)c2)cc1 |  | 89.8% | 86.6% | 120% | 103% | 94.8% | 48.3% | 104% | 8.4% (active) | 66.7% | 91.1% | 111% | 115% | 118% | 105% | 110% | 88.8% |  | 94.3 |
| Cc1cc2nc3c(=O)[nH]c(=O)nc-3n(CC=O)c2cc1C | 95.6% | 97.7% |  | 111% | 105% | 116% | 160% | 109% | 129% | 140% | 121% |  | 100% | 106% | 88.7% | 106% | 101% | 111% | 64.8 |
| CC(C)(C)CC(C)(C)NCc1cc(C(C)(C)C)cc(CNC(C)(C)CC(C)(C)C)c1O | 37.2% | 69.3% | 27.4% |  | 37.4% | 64.9% | 49.3% | 30.3% | 1.23% (active) | 8.02% (active) |  | 68.6% |  | 81.3% | 61.1% | 79.2% | 67.6% | 55% | 55.3 |
| CN(C)CCOc1nc2c3cccnc3cc(-c3cccc(Cl)c3)c2c2ncccc12 | 34.3% |  | 38.2% | 28.5% | 6.48% (active) | 43.7% | 6.83% (active) | -9.06% (active) | 0.455% (active) | -21.6% (active) | 14.7% | 45.5% | 20.6% | 45% | 30.9% | 17.8% | 43.1% | 18.7% | 28.1 |
| COc1ccc(C2CC(c3cccc(Nc4ccnc5cc(Cl)ccc45)c3)=NN2c2ccccc2)cc1 (stereo unspecified) |  | 81.3% | 77.4% | 111% | 58.8% | 55.7% | 57.9% | 64.3% | 29.7% | 67.9% | 76.4% | 85.6% | 118% | 80.8% | 74.8% | 92.1% | 78.3% |  | 19.9 |
